Measurements reported in PubChem BioAssay AID602477 (National Center for Advancing Translational Sciences (NCATS), 2012).
Results filed as inconclusive are left out. Values without a mark were called inactive. The source made the active and inactive calls. Calls follow the shape of the dose curve; as a rule, active = well fitted activation curve with a large enough effect; inconclusive = small, poorly fitted or top-dose-only effect; inactive = no such curve, though single readings can be large or run the other way.

assay: FLuc inhibitory activity for the follow-up compounds in a cell-based assay to assess the activity of miR-21; conditions: HeLa miR-21-FLuc reporter, luciferase luminescence, 48 h; series mostly up to 38.3 µM; activity change, positive = activation: at the top concentration
Source text: NCGC Assay Overview: Firefly (Photinus pyralis) luciferase is one of the most commonly used transcriptional reporters. It is considered one of the more dynamically responsive reporters - that is, responsive to changes in reporter transcription - as it requires no post-translational modifications and is enzymatically active directly after protein synthesis (Wood, 1998). With no endogenous expression in mammalian cells and without the requirement of external excitation, it offers very little background signal, thus generally providing excellent signal to background for most assays. Previous profiling work to determine the prevalence of compounds that affect FLuc enzymatic activity (PubChem AID 411) identified that ~3% of the MLSMR library (then at ~72K) inhibited FLuc (Auld et al., 2008). […] Of the compounds identified in this profile that inhibited FLuc, 151 compounds were selected for further analysis, in an effort to better understand their mode of inhibiting FLuc. The assay described here was to determine the activity of the compounds in a cell-based firefly luciferase reporter gene assay originally designed to identify antagonists of miR-21. Compounds that inhibit miR-21 or compounds that stabilize FLuc intracellularly are identified as active compounds in the assay.
NCGC Assay Protocol Summary: Reagents: In-house detection reagent: 300mM Tris-HCl, 300mM Trizma base, 300mM MgCl, 1% Triton-X100, 5mM DTT, 500uM Coenzyme A trilithium salt (Sigma #C3019),450uM ATP (Sigma #A7699), 1mM D-luciferin sodium salt monohydrate (Biosynth #L8240) HeLa cells stably expressing firefly luciferase (FLuc) under the control of a CMV promoter (upstream) and a miR-21 binding sequence directly downstream of the gene. These cells endogenously express miR-21. Control compounds used were two known firefly luciferase inhibitors (3-(5-(3-chlorophenyl)-1,2,4-oxadiazol-3-yl)benzoic acid and 5-(2-fluorophenyl)-3-phenyl-1,2,4-oxadiazole), and DMSO. Assay Summary: 6uL of HeLa miR-21-FLuc cells in assay buffer (DMEM, Invitrogen #21063-029; 10% FBS, HyClone #SH30071.03) were dispensed at 2000cells/well (3.3 x 10^5 cells/mL) into Greiner solid-white TC-treated 1536-well plates using a Multidrop Combi (Thermo Fisher Scientific). Plates were incubated for one hour at 37 degree Celsius, 95% humidity, 5% CO2. These assay plates were then treated with 23nL of compound or DMSO using a Kalypsys pin tool, which allows for delivery of a 12-point titration of each compound to the assay plate, with a final compound concentration ranging from approximately ~38uM to 0.2nM. Assay plates were then incubated for 48 hours. After incubation, plates were allowed to come to RT for one hour prior to delivery of 3uL of 3X luciferase detection reagent. After a 15 minute incubation to allow for cell lysis, luciferase activity was measured using a ViewLux CCD imager (PerkinElmer), with an average exposure time of 2-12 seconds.

SMILES | Potency | activity change, positive = activation [%]
CCOc1ccc2nc(NC(=O)c3cccnc3)sc2c1 | 1130 nM (active) | 
COc1ccc(CC(=O)Nc2ccc(-c3nc4ccccc4s3)c(C)c2)cc1 | 14200 nM (active) | 
O=C(Cc1ccccc1)Nc1ccc(C(=O)Nc2ccccc2C(=O)O)cc1 |  | 10.4
O=C(Nc1ccccc1C(=O)O)c1cccc(NC(=O)c2ccccc2Br)c1 |  | 18.7
CCOc1ccc(C(=O)Nc2ccccc2C(=O)O)cc1 | 1130 nM (active) | 
COc1ccc(-c2cccc(C(=O)Nc3cccc(C(=O)O)c3)c2)cc1 | 4490 nM (active) | 
COc1ccc(C(=O)Nc2ccccc2C(=O)Nc2ccc(C(=O)O)cc2)cc1 | 8950 nM (active) | 
COc1cc(OC)cc(-c2nc3ccccc3s2)c1 | 3560 nM (active) | 
Nc1ccc(-c2nc3ccc(N)cc3s2)cc1 | 283 nM (active) | 
CCOc1ccc(C(=O)Nc2cccc(C(=O)O)c2)cc1Cl | 356 nM (active) | 
Cc1ccc2nc(-c3ccc(N)cc3)sc2c1 | 35.6 nM (active) | 
CC(C)c1ccc(-c2nc3ccccc3s2)cc1 | 25.2 nM (active) | 
CC(=O)Oc1ccc(C(=O)Nc2ccccc2C(=O)Nc2ccc(C(=O)O)cc2)cc1 |  | -3.44
O=C(Nc1c(Cl)cc(Cl)cc1-c1nc2ccccc2s1)c1ccc(Br)o1 | 12600 nM (active) | 
Cc1c(NC(=O)c2cccs2)cccc1-c1nc2ccccc2s1 | 20000 nM (active) | 
Cc1ccc2sc(-c3ccc(N)cc3)nc2c1 | 50.4 nM (active) | 
Nc1ccc2nc(-c3ccccc3)sc2c1 | 63.4 nM (active) | 
COc1c(C)cccc1C(=O)Nc1ccc(-c2nc3ccccc3s2)c(Cl)c1 | 22500 nM (active) | 
Nc1ccc(-c2nc3cc(N)ccc3s2)cc1 | 2250 nM (active) | 

SMILES | Potency | activity change, positive = activation [%]
COc1ccc2nc(NC(=O)c3cccc(S(=O)(=O)N4CCOCC4)c3)sc2c1 | 7110 nM (active) | 
O=C(COC(=O)c1ccccc1[N+](=O)[O-])c1ccc2c(c1)OCO2 | 5040 nM (active) | 
Cc1ccc(C(=O)O/N=C(\N)c2ccccn2)c(Cl)c1 | 31.8 nM (active) | 
COc1ccc2nc(NC(=O)c3cccs3)sc2c1 | 10000 nM (active) | 
COc1ccc2nc(NC(=O)Cc3cccs3)sc2c1 | 2830 nM (active) | 
Cc1ccc(C(=O)Nc2ccc(C(=O)O)cc2)cc1S(=O)(=O)Nc1ccccc1 |  | 20.5
Nc1ccc2nc(-c3ccc(O)cc3)sc2c1 | 400 nM (active) | 
C/C(=N\NC(=O)c1ccccc1NC(=O)c1ccc(Cl)cc1)c1ccncc1 | 44.9 nM (active) | 
CN(C)S(=O)(=O)c1ccc(C(=O)Nc2cccc(C(=O)O)c2)cc1 |  | 24.8
COc1ccc(Br)cc1C(=O)Nc1ccc(C(=O)O)cc1 | 7980 nM (active) | 
O=C(Nc1ccccc1C(=O)O)c1cc(S(=O)(=O)NCc2ccccc2)ccc1Cl |  | -6.4
COc1ccc(CC(=O)Nc2cccc(C(=O)Nc3ccccc3C(=O)O)c2)cc1OC | 5040 nM (active) | 
O=C(Nc1ccccc1C(=O)O)c1cccc(S(=O)(=O)Nc2ccc(Br)cc2)c1 |  | 9.47
O=C(O)c1cccc(NC(=O)c2cccc(S(=O)(=O)N3CCCCC3)c2)c1 | 14200 nM (active) | 
O=C(O)c1cccc(NC(=O)c2ccc(Cl)c(S(=O)(=O)N3CCCCCC3)c2)c1 | 634 nM (active) | 
COc1ccc2nc(NC(=O)c3ccc([N+](=O)[O-])o3)sc2c1 | 4490 nM (active) | 
Cc1ccc(C(=O)Nc2cccc(C(=O)O)c2)cc1 | 126 nM (active) | 
O=C(O)c1cccc(NC(=O)c2cccc(S(=O)(=O)Nc3cccc(F)c3)c2)c1 |  | 7.01
CCOc1ccc2nc(NC(=O)c3ccccn3)sc2c1 | 56.5 nM (active) | 
